Assay outcomes as filed in PubChem.
MCF10A rereplic: DNA re-replication induction in MCF 10a cells; MCF 10A DNA re-replication, Hoechst nuclear intensity, 48 h; Potency, µM (series often up to 46.1 µM), actives largely listed as activators; hit rate 2.9% among 350,000; AID 624296; also: nearly all actives have a fitted effect of over 50% in size
VP16 counter: counter-screen for ROR gamma inhibitors: Gal4-VP16 reporter; hit rate 3.5% among 310,000; Drosophila S2 Gal4-VP16 UAS-luciferase, luminescence, 20 h; AID 2546; Potency, µM (series often up to 53.6 µM), hits mostly inhibitors;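 also: Gal4-VP16 expression switched on by copper sulfate through the metallothionein promoter; nearly all actives have a fitted effect of over 50% in size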
RORgamma inh: ROR gamma (mouse) transcription inhibition. P51450. Drosophila S2 Gal4-RORgamma UAS-luciferase reporter, 20 h. Potency, µM (doses to about 53.6 µM), usual class: inhibitors. hit rate 5.4% among 310,000; also: nearly all actives have a fitted effect of over 60% in size
Target sequence (P51450 whole entry, looked up, the tested form may be a part): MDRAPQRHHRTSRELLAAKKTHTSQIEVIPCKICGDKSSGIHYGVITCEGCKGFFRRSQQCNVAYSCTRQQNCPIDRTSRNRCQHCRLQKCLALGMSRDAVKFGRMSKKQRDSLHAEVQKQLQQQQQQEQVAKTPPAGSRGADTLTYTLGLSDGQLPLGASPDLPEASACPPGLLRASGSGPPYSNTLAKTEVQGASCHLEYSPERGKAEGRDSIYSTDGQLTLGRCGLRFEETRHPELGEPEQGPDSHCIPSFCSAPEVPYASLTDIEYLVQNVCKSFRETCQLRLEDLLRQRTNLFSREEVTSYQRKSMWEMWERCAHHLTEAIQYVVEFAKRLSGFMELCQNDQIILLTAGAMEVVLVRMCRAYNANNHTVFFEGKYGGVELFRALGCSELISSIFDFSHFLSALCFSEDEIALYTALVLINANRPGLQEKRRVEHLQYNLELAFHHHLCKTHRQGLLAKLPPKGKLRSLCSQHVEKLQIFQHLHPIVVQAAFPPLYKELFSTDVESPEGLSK
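ROR gamma transcriptional activity was tracked as Gal4-UAS luciferase output in stably transfected Drosophila Schneider cells, with compound added 1 hr before 700 uM copper sulfate induction and a 20 hr ambient-temperature incubation.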
Giardia killer: kills Giardia lamblia; Giardia lamblia trophozoite viability; activity change, % at 7.66 µM, hits read low; hit rate 0.15% among 340,000; AID 540267; in the data active = activity change below about -80%; inconclusive = between about -30% and that limit;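 also: parasites exposed to compound for two days anaerobically before the ATP read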
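Luminescent ATP signal served as the viability read-out, measured 15-30 min after adding ATP detection reagent to trophozoites that had been incubated with compounds for 48 hrs at 37 deg C anaerobically at 100 cells/well.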
SW480 rerep: induces DNA re-replication in SW480 colon adenocarcinoma cells | SW480 DNA re-replication, Hoechst DNA content imaging, 48 h | Potency, µM (top dose mostly 46.1 µM), hits mostly activators | hit rate 1.8% among 340,000; also: nearly all actives have a fitted effect of over 55% in size
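Image-based read-out: total Hoechst fluorescence of nuclei (405 nm excitation, 500-530 nm emission), with hits raising the fraction of high-intensity nuclei. SW480 colon cells incubated 48 hr with compounds at 37 C.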
Chronic BCR inh: inhibitors of chronic active B-cell receptor signaling | ABC-DLBCL IkBa-CBG/CBR reporter, luminescence ratio, 4 h | Potency, µM (top dose mostly 46.1 µM), actives largely listed as inhibitors | hit rate 0.05% among 340,000 | AID 493014; active = well fitted inhibition curve with a large enough effect in the signal ratio, with a control signal flat, not every such curve was filed as active; inconclusive = small, poorly fitted or top-dose-only effect, or effect the other way, or a change in a side signal; the % refers to the signal ratio
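Compounds up to 46 uM were incubated four hours with TMD8 cells whose green CBG68 luciferase is fused to IkappaBalpha; red CBR luminescence normalised the signal, and concentration-effect curves were fitted to fusion, red and ratio data.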
Large screens that a line does not name were inactive. The list is not random: actives were taken first. Their share in the collection is about 8.3%. Unless noted, calls follow the shape of the dose curve; as a rule, active = well fitted curve in the direction sought with a large enough effect; inconclusive = small, poorly fitted or top-dose-only effect, or another doubt; inactive = no such curve, though single readings can be large; an effect the other way counts as inactive or inconclusive.

COc1ccc(CCNC(=O)C2CC(=O)N(C3CCCCC3)C2)cc1OC (centres undefined)	none
CSc1ccc(/C=C/C(=O)OCC(=O)NCC2CCCO2)cc1 (centres undefined)	none (no result: VP16 counter, RORgamma inh)
COc1cccc(N2CN(CCc3ccccc3)CNC2=S)c1	MCF10A rereplic inconclusive, VP16 counter inconclusive, RORgamma inh 14µM
Cc1n[nH]c(=S)n1/N=C/c1ccc(OCc2ccc(Cl)cc2Cl)cc1	VP16 counter 11µM, RORgamma inh 18µM, Chronic BCR inh inconclusive
CC(=O)c1ccc(Nc2c3c(nc4ccccc24)CCCC3)cc1	MCF10A rereplic 15µM, SW480 rerep inconclusive, Chronic BCR inh inconclusive
CC(C)CCn1c(O)c(N=Nc2ccccn2)c2ccccc21	MCF10A rereplic inconclusive, VP16 counter 11.2µM, RORgamma inh 14.1µM, Chronic BCR inh inconclusive
Cc1cc(NCc2ccccn2)n2ncc(-c3ccccc3)c2n1	VP16 counter 0.316µM, RORgamma inh 0.0891µM, SW480 rerep 0.82µM, Chronic BCR inh inconclusive
Cc1ccc(O)c(N)c1	MCF10A rereplic inconclusive, VP16 counter inconclusive, RORgamma inh inconclusive, SW480 rerep inconclusive
COC(=O)c1c(C)[nH]c(C(=O)N2CCN(c3ccc(OC)cc3)CC2)c1C	none (no result: MCF10A rereplic, Giardia killer, SW480 rerep)
Cc1ccc(NC(=O)Cn2nc(C(=O)O)c3ccccc3c2=O)c([N+](=O)[O-])c1	MCF10A rereplic inconclusive, Chronic BCR inh inconclusive
S=C(NCCc1ccccc1)Nc1ccc(Br)cn1	VP16 counter 5µM, RORgamma inh 0.28µM, Chronic BCR inh inconclusive
Fc1ccc2nc3n(c2c1F)CCCCCC3	MCF10A rereplic inconclusive, RORgamma inh 11µM
COC(=O)C1(Cc2ccc(O)c(CC3OC3(C)C)c2)OC(=O)C(O)=C1c1ccc(O)cc1 (centres undefined)	VP16 counter inconclusive
O=C(N/N=C/c1ccc2nccnc2c1)c1ccncc1	Chronic BCR inh inconclusive
COC(=O)c1c(C)nc(C)c(C(=O)OC)c1-c1ccc(OC)c(OC)c1	Chronic BCR inh inconclusive
c1ccc2c(NCC3CCCO3)nc(N3CCOCC3)nc2c1 (centres undefined)	none
O=C(c1ccc(N2CCCCC2)c([N+](=O)[O-])c1)N1CCOCC1	none
O=C(N/N=C/c1ccc([N+](=O)[O-])o1)c1cc2c(ccc3ccccc32)o1	MCF10A rereplic 2.59µM, VP16 counter inconclusive, Giardia killer inconclusive, SW480 rerep inconclusive, Chronic BCR inh inconclusive
COc1ccc(Cn2c(-c3ccc(OC)cc3)n[nH]c2=S)cc1	RORgamma inh 7.9µM
CC(C)Cn1c(O)c(/C=C2\C=NN=C2c2ccccc2)sc1=S	MCF10A rereplic 23µM, VP16 counter inconclusive, RORgamma inh inconclusive, SW480 rerep inconclusive
O=C(Nc1cccc(-c2csc(Nc3ccc(Cl)cc3)n2)c1)c1cc([N+](=O)[O-])cc(C(F)(F)F)c1	MCF10A rereplic 9.2µM, RORgamma inh inconclusive, Chronic BCR inh inconclusive
CCOC(=O)C1=C(C)Nc2nc3ccccc3n2C1c1ccccc1 (centres undefined)	none
CC(C)Oc1cccc(C(=O)NC(=S)Nc2cccc(C(F)(F)F)c2)c1	VP16 counter inconclusive, RORgamma inh 6.31µM
Brc1cc2c(cc1CN1CCc3ccccc3C1)OCO2	none
Nc1c(N=Nc2ccccc2F)c(=O)[nH]n1-c1ccccc1	Chronic BCR inh inconclusive
CCN(Cc1nc2cc(Cl)ccc2c(=O)[nH]1)C(=O)c1cc(C2CC2)nn1-c1ccccc1	MCF10A rereplic 16.4µM (no result: VP16 counter, RORgamma inh)
O=[N+]([O-])c1ccc(-c2ccc(/C=N/Nc3nc(N4CCCCC4)nc(N4CCCCC4)n3)o2)cc1	Chronic BCR inh inconclusive
Cc1ccc(N(C(=O)CNC(=O)c2ccco2)C(C(=O)NC2CCCCC2)c2cccnc2)cc1C (centres undefined)	none
Cc1ccc(NCCC(=O)c2cccc([N+](=O)[O-])c2)c(C)c1	MCF10A rereplic inconclusive, VP16 counter inconclusive, RORgamma inh 10µM, SW480 rerep inconclusive
N#CC(=C(O)COC(=O)Cc1c[nH]c2ccccc12)c1nc2ccccc2[nH]1	MCF10A rereplic inconclusive (no result: VP16 counter, RORgamma inh, Chronic BCR inh)
Cc1cc2nc(C3CCCN(C(=S)Nc4ccccc4)C3)[nH]c2cc1C (centres undefined)	VP16 counter inconclusive, RORgamma inh 12.6µM, Chronic BCR inh inconclusive
NC(=O)N[C@H]1NC(=O)NC1=O	none (no result: Giardia killer, Chronic BCR inh)
CCCCn1c(O)c(/C=C2\C=NN=C2c2ccccc2)sc1=S	MCF10A rereplic 10µM, VP16 counter inconclusive, RORgamma inh inconclusive, SW480 rerep inconclusive
Cc1ccc(SCc2c(-c3ccccc3)nn(C)c2Cl)cc1	MCF10A rereplic 8.2µM, Chronic BCR inh inconclusive
COc1ccc(C(=O)CSc2nnc(-c3ccco3)c(-c3ccco3)n2)cc1	SW480 rerep 6.51µM
Cn1cccc1/C=N/NC(N)=S	VP16 counter inconclusive, RORgamma inh 6.31µM
Cc1sc2ncnc(NCC(c3ccccc3)N(C)C)c2c1C (centres undefined)	none
Cc1cc(C)n(-c2ccccc2[N+](=O)[O-])n1	none
CC(=O)Nc1cccc(NC(=S)Nc2cccc(Cl)c2Cl)c1	none
O=C(NCc1cccc(Cl)c1)N1CCN(S(=O)(=O)c2ccccc2F)CC1	SW480 rerep inconclusive
Cc1ccc(/C=N/NC(=O)c2nnn(-c3nonc3N)c2CN(C)C)s1	none
Cc1cc(Cl)ccc1OCC(=O)NC(=S)Nc1ccc(Cl)cn1	RORgamma inh 5.6µM
O=C(c1coc(=O)c(Br)c1)N1CCCc2ccccc21	MCF10A rereplic 15µM, VP16 counter inconclusive
COc1cc2c(cc1OC)C1C(=O)c3c(O)cc4c(c3OC1CO2)C=CC(C)(C)O4 (centres undefined)	VP16 counter 0.891µM, RORgamma inh 6.31µM (no result: MCF10A rereplic, Giardia killer, SW480 rerep, Chronic BCR inh)
O=C(c1ccc(Br)cc1)C(CN1CCOCC1)c1ccccc1 (centres undefined)	MCF10A rereplic 18µM, VP16 counter 20µM, RORgamma inh 16µM, SW480 rerep inconclusive, Chronic BCR inh inconclusive
CC12CC3CC(C)(C1)CC(C(=O)N1CCCC1)(C3)C2	none
CC(C)CC(NC(=O)C1CCC(=O)N1)C(=O)NC(CC(C)C)C(=O)N1CCCC1C(N)=O (centres undefined)	none
CCn1c(-c2csc3ccccc23)n[nH]c1=S	VP16 counter 6.3µM, RORgamma inh 6.3µM, Chronic BCR inh inconclusive
Cc1cccc(NC(=O)c2oc(=O)c3ccccc3c2-c2ccccc2)c1C	MCF10A rereplic inconclusive, SW480 rerep inconclusive, Chronic BCR inh inconclusive
CCOC(=O)COc1ccccc1/C=C\[N+](=O)[O-]	MCF10A rereplic inconclusive, VP16 counter 3.5µM, RORgamma inh 16µM, SW480 rerep 4.1µM, Chronic BCR inh inconclusive
CCOC(=O)c1[nH]c(C)c(C(=O)NCc2ccc(C)cc2)c1C	none
